Results reported in PubChem BioAssay (NCI).
The panel holds about 83,000 compounds, 20% with a hit somewhere; the sample as a whole holds those more often.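 Values shown are percent growth following 48 h exposure of cells in 96-well plates to a single concentration of compound; below 10 was considered active.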 Calls of active or inactive are those of the source.

How the values were obtained:
Assay in all cases: NCI-60 one-dose screen, 48 h (100 = growth as untreated, 0 = no growth, -100 = all killed)
Settings in all cases: 10 µM unless noted
[1] = system: SK-MEL-2 melanoma
[2] = system: EKVX NSCLC
[3] = system: SN12C renal
[4] = system: UO-31 renal
[5] = system: TK-10 renal
[6] = system: ACHN renal
[7] = system: CAKI-1 renal
[8] = system: A498 renal
[9] = system: CCRF-CEM leukemia
[10] = system: MOLT-4 leukemia

Measured: growth

C1CN(SSN2CCOCC2)CCO1
active: [3] -74.7% [100 µM] | [4] -37.5% [100 µM] | [5] -72.8% [100 µM] | [6] -70.1% [100 µM] | [7] -48.4% [100 µM]
inactive: [1] 63.1% [100 µM] | [2] 13.1% [100 µM] | [8] 75.8% [100 µM] | [9] 11.8% [100 µM] | [10] 50.4% [100 µM]

CC(C)Cn1cnc2c(=O)[nH]c(N)nc21
inactive: [1] 87.9% | [2] 101% | [3] 98.9% | [4] 94.4% | [5] 88.6% | [6] 106% | [7] 95.4% | [8] 94.1% | [9] 107% | [10] 92.4%

O=S(=O)(NCCCNc1nccc(-c2c(-c3ccc(F)c(O)c3)nc3occn23)n1)c1ccc(Cl)cc1
inactive: [1] 25.6% | [2] 65.6% | [3] 59.5% | [4] 36.4% | [5] 103% | [6] 56.3% | [7] 41.7% | [8] 84.9% | [9] 47.9% | [10] 48.9%

CCN1C(=S)N(c2ccccc2)C2NC(=S)N(/N=C/C=C/c3ccccc3OC)C21 (stereo not given)
inactive: [1] 32.8% | [2] 48.2% | [3] 24.6% | [4] 44% | [5] 68.6% | [6] 33.3% | [7] 27.7%
active: [8] 1.17% | [9] 9.27% | [10] 9.49%

Cc1cc(C)c2c(c1)N(C)c1ncnc(-n3cnc4cc(C)ccc43)c1CC2C (stereo not given)
inactive: [1] 16.7% | [2] 39% | [3] 43.1% | [4] 33.1% | [5] 40% | [6] 49.6% | [7] 32.8% | [10] 12.7%
active: [8] 6.61% | [9] 0.648%

COc1ccc(CNc2c3ccccc3nc3ccccc23)cc1
inactive: [1] 60.1% | [2] 49.7% | [3] 32.2% | [4] 22.1% | [5] 49.5% | [6] 18.8% | [7] 29.3% | [8] 10% | [9] 39%
active: [10] 9.38%

CC(=O)Oc1ccc(/C(=C(\C)c2ccc(Cl)cc2)c2ccc(OCCN3CCCCC3)cc2)cc1
active: [10] -8.3%
inactive: [1] 58.4% | [2] 62.7% | [3] 64.6% | [4] 47.7% | [5] 68.4% | [6] 58.3% | [7] 74.9% | [8] 57.5% | [9] 17.5%

N=C(N)c1ccc(-c2ccc(-c3ccc(Cl)cc3Cl)s2)cc1
active: [6] -28% | [7] -67.3% | [9] -3.15% | [10] -24.3%
inactive: [1] 104% | [2] 63.5% | [3] 16% | [4] 21.8% | [5] 110% | [8] 86.3%

COC12C=C/C(=C(/C(=O)OCc3ccncc3)C(=O)CCCCCCCCC3(OC)C=C/C(=C(/C(=O)OCc4ccncc4)C(=O)CCCCCCCC1)O3)O2
active: [1] -1.63% | [2] -22.1% | [3] -30.6% | [4] -70.9% | [5] -45% | [6] -64% | [7] -48.6% | [8] -87.6% | [9] -14.8% | [10] -1.82%

COc1cc2c(cc1OCCCN1CCN(CCCOc3cc4c(cc3OC)C(=O)N3CCC[C@H]3C=N4)CC1)C=CC(C)(C)O2
active: [1] -77% | [2] -100% | [3] -65.7% | [4] -58.8% | [5] -83.6% | [6] 4.25% | [7] -71% | [8] -100% | [9] -48.6% | [10] -12.8%

CCOC(=O)c1csc(NC(=O)COc2ccc(/C=C3\Oc4ccccc4C3=O)cc2)n1
active: [4] -14%
inactive: [1] 94.8% | [2] 74% | [3] 91% | [5] 119% | [6] 108% | [7] 91.2% | [8] 119% | [9] 23.5% | [10] 42.2%

CC1CCN(CCOc2ccc(CNc3ccc4nc(CCC5CCCCC5)[nH]c4c3)cc2)CC1
active: [1] -49.9% | [4] -31.9% | [7] -4.81% | [8] 2.94%
inactive: [2] 65% | [3] 57.9% | [5] 73.1% | [6] 54.7% | [9] 11.8% | [10] 11.2%

CC(C)COc1nc2c(c(=O)n(C)c(=O)n2C)n1C
inactive: [1] 36.1% | [2] 95.1% | [3] 99.8% | [4] 94.7% | [5] 105% | [6] 102% | [7] 107% | [8] 84.7% | [9] 97.5% | [10] 93.3%

Cn1ccnc1C(=O)/C=C/c1ccc(CC(=O)Nc2cc(C(F)(F)F)cc(C(F)(F)F)c2)cc1
inactive: [1] 102% | [2] 89.8% | [3] 67.4% | [4] 63.2% | [5] 106% | [6] 84.5% | [7] 76.4% | [8] 90% | [9] 47.5% | [10] 14.7%

C=CCn1c(SCC(=O)Nc2ccc(C(=O)/C=C/c3ccc(Cl)cc3)cc2)nnc1-c1ccc(Br)cc1
inactive: [1] 76.4% | [2] 101% | [3] 80.3% | [4] 67.9% | [5] 83.3% | [6] 78.3% | [7] 74.5% | [8] 74.6% | [9] 79.7% | [10] 63.1%

CCOC(=O)C1=C(C)NC(=O)NC1c1c(Cl)n(CCCl)c2ccccc12 (stereo not given)
inactive: [1] 106% | [2] 97.8% | [3] 101% | [4] 68.5% | [5] 34.1% | [6] 99% | [7] 86.6% | [8] 95.3% | [10] 103%
active: [9] -54.5%

NS(=O)(=O)c1ccccc1NC(=O)Nc1nc2ccccc2s1
inactive: [1] 102% | [2] 85.6% | [3] 98.3% | [4] 84.1% | [5] 153% | [6] 99.4% | [7] 89.7% | [8] 97.6% | [9] 99.2% | [10] 102%

CCN(CC)CC(O)COc1c(Br)c(Br)c(Br)c2c1OC(C)(C)C2 (stereo not given)
active: [8] -86.9%
inactive: [1] 338% | [2] 105% | [3] 79.4% | [4] 91.2% | [5] 58.4% | [6] 97.9% | [7] 17.6% | [9] 45.8% | [10] 22.3%

Cc1ccc2c(Cn3cc(CSc4nc5ccccc5o4)nn3)cc(=O)oc2c1
inactive: [1] 106% | [2] 92.1% | [3] 102% | [4] 91.1% | [5] 122% | [6] 103% | [7] 100% | [8] 90% | [9] 93.4% | [10] 108%

COc1ccc(/C=N/NC(=O)c2ccc(-n3cc(-c4ccccc4)nn3)cc2)cc1OC
inactive: [1] 108% | [2] 102% | [3] 103% | [4] 108% | [5] 113% | [6] 98% | [7] 81% | [8] 100% | [9] 99.2% | [10] 95.6%

CCCNC(=O)Nc1ccc2cc3ccc(NC(=O)NCCC)cc3nc2c1
inactive: [1] 84.7% | [2] 97.8% | [3] 94.5% | [4] 76.1% | [5] 115% | [6] 78.1% | [7] 104% | [8] 71.4% | [9] 47.4% | [10] 84.8%

COc1ccccc1NC(=O)N=Nc1c(O)[nH]c2ccccc12
inactive: [1] 100% | [2] 83.9% | [3] 93.5% | [4] 58.7% | [5] 118% | [6] 93% | [7] 73.3% | [8] 90.7% | [9] 89.9% | [10] 93.4%

COC1=CC(c2ccc[nH]2)=N/C1=C\c1[nH]c(C)c(C)c1CCC(=O)OCc1ccccc1
active: [1] -28.9% | [2] -22.1% | [3] -30% | [4] -77.1% | [5] -0.0887% | [6] -39.5% | [7] -23.5% | [8] -19.8% | [9] 0.65% | [10] -23.7%

CC(C)=CCC[C@](C)(O)[C@H]1CC[C@]2(C)[C@@H]1CC[C@@H]1[C@@]3(C)C/C(=C/c4ccco4)C(=O)C(C)(C)[C@@H]3CC[C@]12C
inactive: [1] 109% | [2] 101% | [3] 97% | [4] 88.7% | [5] 103% | [6] 102% | [7] 90.7% | [8] 86.3% | [9] 101% | [10] 104%

CC(C)=CCCC(C)c1ccc(C)c2c1OCN(CCCCCO)C2 (stereo not given)
inactive: [1] 92.7% | [2] 102% | [3] 78.6% | [4] 57% | [5] 73.7% | [6] 94.1% | [7] 78.1% | [8] 75.3% | [9] 96% | [10] 66.5%

Cc1cc(C(=O)Nc2ncc(Cc3cccc(C(F)(F)F)c3)s2)c2ccccc2n1
active: [1] -16% | [8] 0.174%
inactive: [2] 43.2% | [3] 47.7% | [4] 29% | [5] 49.5% | [6] 28.1% | [7] 13.3% | [9] 11.8% | [10] 14.9%
